The results in this text go back to PubChem BioAssay (NCI).

This is part of a sample that, as a whole, favours compounds with a hit. Of some 83,000 tested, about 20% had one in any assay.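 Compound tested at a single concentration for 48 hours in 96-well plates; a percent growth value below 10 was scored as active.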 Unmarked numbers belong to inactive results. Active and inactive are the calls of the source.

The experiment concerns KM12 colon. The experiment can be described thus: NCI-60 one-dose screen, 48 h (100 = growth as untreated, 0 = no growth, -100 = all killed). To be noted: 10 µM unless noted. As for the experimental part:
Growth inhibition of the KM12 human tumor cell line is measured as a screen for anti-cancer activity. Cells are grown in 96 well plates and exposed to the test compound for 48 hours. Compounds are tested at a single concentration, which is 10^-5 M for most compounds. The reported endpoint is percent growth (GI% or GIPRCNT), where numbers from 0 - 100% represent growth inhibition, and numbers from -100% - 0 represent cell death. For example, a value of 40 represents 60% growth inhibition. A value of 0 means no net growth occurred over the course of the experiment. A value of -40 indicates 40% of cells at the beginning of the experiment died by the end of the experiment. A value of -100 means all cells are dead at the end of the experiment.
NCI-60 Human Tumor Cell Lines Screen was performed using the standard one-dose NCI protocol, which is described in more detail at https://dtp.cancer.gov/discovery_development/nci-60/default.htm.
Compounds with GIPRCNT values below 10 were considered active. Activity score was based on GIPRCNT using the following formula: […]
Score is 0 for GIPRCNT values of 100 or above, 50 for GIPRCNT values of 0, and 100 for GIPRCNT values of -100.
With `CC1=C(C)C(=O)C(Nc2ccccc2)=C(Cl)C1=O`, the growth was 78.3%.

`CS(=O)(=O)c1ccc(-c2nc3ccccn3c2/C=N/Nc2nc(-c3ccc(Br)cc3)cs2)cc1`: the growth is 101%.

With `CC(C)(C)Nc1nc2c(OCCc3ccccc3)cccn2c1-c1cccc(F)c1`, the growth is 4.77% (active).

Take `CCN1C(=S)N(CC)C2C1N=C(SC)N2/N=C/C=C/c1ccccc1[N+](=O)[O-]` (stereo not given): the growth was 97.6%.

As for `Clc1ccc2oc3c(NCCCN4CCOCC4)c4ccccc4nc3c2c1`, the growth was 26.5%.

With `O=c1[nH]c2ccccc2cc1CSc1ccccc1Nc1nccc(-c2ccc(C(F)(F)F)cc2)n1`, the growth was 79.3%.

Turning to `O=C(Nc1nc2ccc(O)cc2s1)c1cccc(C(F)(F)F)c1`, the growth is 42.7%.

Take `COC(=O)C(C)NS(=O)(=O)/N=C1\NC(=O)NC1=C(Cl)Cl` (stereo not given): the growth was 105%.

As to `NS(=O)(=O)c1ccc(Nc2nc(SCC(=O)c3ccc(Cl)cc3)nc3ccccc23)cc1`, the growth was 87%.

Regarding `NC(=O)c1cc(-c2ccc3ncnc(N4CCc5cc(F)c(Cl)cc54)c3c2)cnc1N`, the growth was 29.9%.

With `COc1cc(OC)c(S(=O)(=O)NNC(=O)c2ccncc2)cc1C(=O)/C=C/c1ccc(C)cc1`, the growth is 54.8%.

Turning to `COc1cccc(N2CCN(c3ncnc4c3[nH]c3ccc(F)cc34)C[C@@H]2C)c1`, the growth is -71% (active).

As for `N#Cc1nc(-c2ccccc2)oc1N1CCC(CO)C1` (stereo not given), the growth is 101%.

`COc1cc(-c2nc3ccc(-c4nnc(SCC(=O)Nc5ccc(C(C)=O)cc5)o4)cc3[nH]2)cc(OC)c1OC`: the growth was 101%.

With `CCOC(=O)c1c(Nc2ccccc2)nn2c(N)c(C#N)c(-c3ccc(F)cc3)nc12`, the growth was 87.3%.

Take `O=C(N/N=C/c1ccc([N+](=O)[O-])o1)c1[nH]c2ccc(Br)cc2c1-c1ccccc1`: the growth was 15.3%.

Take `N#Cc1c(-c2ccc(Cl)cc2)nc2c(-c3ccccc3)c(Nc3ccccc3)nn2c1N`: the growth is 60%.

Turning to `Clc1ccc2oc3c(OCCCn4ccnc4)c4ccccc4nc3c2c1`, the growth is 55.8%.

On to `CC(=O)Oc1ccccc1C(=O)Nc1ccc(C(=O)/C=C/c2ccncc2)cc1`, for which the growth was -31.9% (active).

For the compound `CCOc1ccc([C@H]2C(C(=O)c3ccc(Cl)cc3)C3(N[C@@H]2c2ccccc2)C(=O)Nc2ccc(Br)cc23)cc1` (stereo not given in full), the growth was -10.8% (active).

As for `CCOC(=O)c1csc(NC(=O)CSc2nc3sc4c(c3c(=O)n2-c2ccc(Cl)cc2)CCCC4)n1`, the growth was 109%.

On to `CS(=O)(=O)c1ccc(-n2cc(/C=C/C(=O)c3ccc(NC(=O)CO[N+](=O)[O-])cc3)c(-c3ccc(Cl)cc3)n2)cc1`, for which the growth was 107%.

Turning to `Cc1cccc2sc(/N=C(\N)C(Cl)(Cl)Cl)nc12`, the growth is 97.5%.

Consider `C=C1CC[C@H]2[C@@](C)(CCC3OC(c4ccc(OCc5cn(C6CC(OC(C)=O)C(OC(C)=O)C(COC(C)=O)O6)nn5)cc4)OC[C@]32C)[C@@H]1/C=C/C1=CCOC1=O` (stereo not given in full), for which the growth was 86.3%.

Regarding `COc1ccc(Cc2nn(CC(=O)N/N=C/c3ccc(Cl)cc3)c(=O)c3c(C)noc23)cc1`, the growth is 85.9%.

On to `COc1ccc(C(=O)c2cc(C(=O)/C=C/c3c(Cl)cccc3Cl)c3cc(C)ccn23)cc1`, for which the growth is 100%.

Regarding `O=C1/C(=C/C2=Cc3ccccc3OC2)SC(=S)N1c1ccc(F)cc1`, the growth is 97.5%.

With `N=C1CC(=O)NN1C(=O)CSc1nc2sc3c(c2c(=O)n1-c1ccc(Cl)cc1)CCCC3`, the growth was 104%.

With `Cc1nc(-c2cc3ccccc3oc2=O)ccc1C(=O)/C=C/c1ccc(Cl)c(Cl)c1`, the growth is 103%.

Take `O=C(N/N=C/c1ccco1)c1[nH]c2ccc(Br)cc2c1-c1ccccc1`: the growth was 12.8%.

For the compound `N#Cc1c(-c2ccc(Cl)cc2)nc(SCc2ccc([N+](=O)[O-])cc2)nc1N1CCNCC1`, the growth is -47.2% (active).

Consider `COc1cc2nc(-c3ccc(Cl)cc3)cc(OCCCNCC3CCCO3)c2cc1OC` (stereo not given), for which the growth was 39.8%.

As to `COC(=O)C1CN(S(=O)(=O)/N=C2\NC(=O)NC2=C(Cl)Cl)C1`, the growth is 8.89% (active).

On to `Cn1ccnc1C(=O)/C=C/c1ccc(NC(=O)Nc2ccc(Cl)cc2)cc1`, for which the growth was 49.6%.

In the case of `Cc1sc2nc(NCc3ccccc3Cl)[nH]c(=O)c2c1C`, the growth was 91%.

Turning to `Nc1nc(N)c2c(n1)NC(c1ccc(C(F)(F)F)cc1)CC(c1ccc(Nc3nc(NCCO)nc(Nc4ccc(Cl)cc4)n3)cc1)=N2` (stereo not given), the growth was -65.3% (active).

Take `Cc1cccc2sc(/N=C(\N)C(Br)Br)nc12`: the growth was 9.77% (active).

`COc1ccc(/C=C/C(=O)c2ccc(NC(=O)CSc3nnc(-c4ccc5nc(-c6ccc(Cl)cc6)[nH]c5c4)o3)cc2)cc1`: the growth was 99.7%.

With `Nc1cc(-c2c[nH]c3ccc(F)cc23)nc2cc(-c3c[nH]c4ccc(F)cc34)nn12`, the growth is 40.6%.

On to `CCCSc1nc(Nc2ccc(/C(C)=N\NC(N)=S)cc2)c(C#N)c(-c2ccc(OC)cc2)n1`, for which the growth was 84.7%.
